ALOX15 inhib – inhibitors of human 15-lipoxygenase (ALOX15) | P16050 | purified 15hLO-1, xylenol orange hydroperoxide absorbance | Potency, µM (series often up to 57.1 µM), hits mostly inhibitors | 74,000 compounds, 1.4% hits; also: nearly all actives have a fitted effect of over 55% in size
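Quantitative HTS in 25 mM Hepes pH 7.5 containing 0.01% Triton X-100: human 15hLO-1 at 40 nM, arachidonic acid at 50 uM, 6 min turnover. Product quantified via ferrous oxidation/xylenol orange, 573:405 nm absorbance ratio.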
15-hLO-2 inh – 15-hLO-2 (ALOX15B) enzyme inhibition; AID 881; purified 15hLO-2, xylenol orange hydroperoxide absorbance; Potency, µM (highest dose often 57.1 µM), actives largely listed as inhibitors; O15296; 110,000 compounds, 0.56% hits; also: nearly all actives have a fitted effect of over 60% in size
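Screening format was qHTS against 50 nM purified 15hLO-2 in Hepes pH 7.5 with detergent. Activity follows hydroperoxide formation from 45 uM arachidonic acid, measured as 573:405 nm absorbance ratio of the ferric-xylenol orange complex.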
Of the large screens only hits and unclear results are named; the others gave an inactive call; ! = not confirmed by another sample. This is one part of a sample in which hits are shown more often than they occur. Calls follow the shape of the dose curve; as a rule, active = well fitted inhibition curve with a large enough effect; inconclusive = small, poorly fitted or top-dose-only effect; inactive = no such curve, though single readings can be large or run the other way.

C[C@@H](Cc1ccc2c(c1)OC(C(=O)O)(C(=O)O)O2)NC[C@H](O)c1cccc(Cl)c1	none
N[C@@H](Cc1cc(O)c(O)cc1O)C(=O)O	ALOX15 inhib inconclusive
C[C@@](Br)(C(=O)O)[C@H](Br)C(=O)O	none
Oc1ccc2c3c1O[C@@H]1c4[nH]c5c(c4C[C@@]4(O)[C@@H](C2)N(CC2CC2)CC[C@]314)C[C@]1(O)[C@@H]2Cc3ccc(O)c4c3[C@@]1(CCN2CC1CC1)[C@H]5O4	none
CC1=C(O)C(=O)C=C2C1=CC=C1[C@]2(C)CC[C@@]2(C)C3C[C@](C)(C(=O)O)CC[C@@]3(C)CC[C@@]12C (some centres undefined)	ALOX15 inhib 4µM, 15-hLO-2 inh 4µM
CC(=O)[C@@H]1CC[C@H]2[C@H]3CC[C@H]4C[C@@H](O)CC[C@]4(C)[C@@H]3CC[C@]12C	none
Cc1cc2c(s1)NC(=O)CN=C2c1cccs1	none
CC(=O)[O][Hg][c]1ccccc1	ALOX15 inhib 0.013µM, 15-hLO-2 inh 0.32µM
COC(=O)[C@]1(C)CC[C@@]2(C)CC[C@@]3(C)C4=CCc5c(cc(O)c(O)c5C)[C@]4(C)CC[C@@]3(C)C2C1 (some centres undefined)	none
Cc1ccc(OP(=O)(Oc2ccc(C)cc2)N2C=Cc3ccccc3[C@H]2C#N)cc1	none
CC(=O)/C=C/c1ccccc1	none
CCC(C)N1C(=O)NC(=O)C2(Cc3c(ccc4ccccc34)N(C)C2)C1=O (centres undefined)	15-hLO-2 inh 5µM
CCN1C[C@]2(C)CC[C@@H](O)[C@]34[C@@H]5CC6[C@@H](OC)C[C@@](O)([C@H]5[C@@H]6O)[C@@H](C[C@@H]23)[C@H]14	none
CC(C)c1cccc(O)c(=O)c1	ALOX15 inhib inconclusive, 15-hLO-2 inh 13µM
C[C@@]12CC[C@H]3[C@@H](CC[C@H]4C[C@@H](O)CC[C@]43C)[C@H]1CC[C@@H]2C(=O)C[C@H](O)C(F)(F)F	none
CCCCN1C(=O)NC(=O)C2(Cc3cc(C)ccc3N(C)C2)C1=O (centres undefined)	none
O=C(OCC#CCSc1nnc(-c2ccccc2)o1)c1ccco1	ALOX15 inhib 25µM
Cc1nc2cc(C(=O)N3CCC4(CC3)OCCO4)ccc2n1-c1cccc(F)c1	none
CC(C)C[C@H](NP(=O)(O)O[C@@H]1O[C@@H](C)[C@@H](O)[C@@H](O)[C@H]1O)C(=O)N[C@@H](Cc1c[nH]c2ccccc12)C(=O)O	none
CN(N=O)c1ccc(O)c(O)c1	ALOX15 inhib 16µM
O=C(O)[C@H]1C2c3ccccc3C(c3ccccc32)[C@@H]1C(=O)NCC1CC1	none
CC(N)C(O)c1ccc(O)c(O)c1 (centres undefined)	none
CN1[C@@H]2CC[C@H]1CC(O[C@@H](c1ccccc1)c1ccccc1N)C2 (some centres undefined)	none
N#CC(C#N)=Cc1cc(O)c(O)c(O)c1	ALOX15 inhib 7.9µM, 15-hLO-2 inh inconclusive
C[C@H](N[C@@H](C)CCc1ccccc1)[C@H](O)c1ccc(O)cc1	none
O=C(O)c1ccccc1-c1c2cc(Br)c(=O)cc-2oc2[c]([Hg])c(O)c(Br)cc12	ALOX15 inhib 0.25µM, 15-hLO-2 inh 4µM
CC[n+]1c(-c2ccccc2)c2cc(N)ccc2c2ccc(N)cc21	ALOX15 inhib 10µM!
O=C1NC(=O)[C@]2(Cc3ccccc3N3CCN(c4ccccc4)CC32)C(=O)N1Cc1ccccc1 (some centres undefined)	15-hLO-2 inh 32µM
O=C(c1ccc2nc(-c3ccco3)c(-c3ccco3)nc2c1)N1CCC2(CC1)OCCO2	ALOX15 inhib 4µM
CN(C)[C@@H]1C(=O)C(C(N)=O)=C(O)[C@]2(O)C(=O)C3=C(O)c4c(O)cccc4[C@](C)(O)[C@H]3C[C@@H]12	ALOX15 inhib inconclusive
NC(=O)OCCSc1nnc(-c2cccc(C(N)=S)c2)o1	none (no result: 15-hLO-2 inh)
CN1CCC[C@@H]1c1cccnc1.O=C(O)c1ccccc1O.O=C([OH2+])c1ccccc1O.O=C([OH2+])c1ccccc1O.O=C([OH2+])c1ccccc1O.[Mn]	none
O=C1NC(=O)C2(Cc3ccccc3N3CCCC32)C(=O)N1Cc1ccccc1 (centres undefined)	none
O=C1CN=C(c2cccs2)c2c(sc3c2CCCC3)N1	ALOX15 inhib 16µM
Cc1cc(Cc2cc(C)c(N)cc2N)c(N)cc1N	ALOX15 inhib inconclusive

Screening results as filed in PubChem.
